For 36 compounds, composite z-score results are on record in PubChem BioAssay.

For the first assay, the system named is Plasmodium falciparum Sir2 (PF13_0152, Sir2A). Description: pfSir2 binders on small-molecule microarrays, primary screen, biochemical, small-molecule microarray, 635 nm fluorescence (AID 1098).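 Also: score merges spot fluorescence intensity with its signal-to-noise ratio.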 The following applies: small-molecule microarray binding, fluorescence 635 nm; higher = more signal.
With `COCCOC(=O)N1C(=O)[C@@]2(c3cc(C#CCCO)ccc31)[C@H](C(N)=O)[C@H]1C(=O)O[C@H](c3ccccc3)[C@H](c3ccccc3)N1[C@@H]2c1ccccc1OCCO`, the composite z-score amounted to 1.59.
Still for that read-out and setting: the value for `CC1CC/C=C\[C@H]2OC34C=CCN(C(C)(C)C)C(=O)[C@H]3N(CCCO)C(=O)[C@@H]4C2C(=O)O1` (stereo partly specified) was 0.28; that for `COc1ccc([Si](C)(C)[C@H]2[C@H](CC(=O)N3Cc4ccccc4C[C@H]3CO)O[C@@]3(C(=O)N(C)c4ccccc43)[C@@H]2C)cc1` was 1.52; that for `Cc1ccc(S[C@]2(C(=O)NCCCN(C)C)CC(=O)N(C3Cc4ccccc4C3)[C@@H]2c2ccc(CO)cc2I)cc1` was 1.58.
Same read-out and setting: the value for `O=C1O[C@H](c2ccccc2)[C@H](c2ccccc2)N2[C@H]1[C@@H](C(=O)N1CCN(c3ncccn3)CC1)[C@]1(C(=O)Nc3ccc(C#CCCO)cc31)[C@H]2c1ccc(O)cc1` was 0.772.
On the same count and under the same terms, for `[N-]=[N+]=Nc1ccccc1C[C@]1(C(=O)N2CCOCC2)N=C(c2ccc(OCCCO)cc2)O[C@H]1c1ccccc1N=[N+]=[N-]` the value was 1.53; for `COc1ccc(C(=O)Nc2ccc(CN3C(=O)[C@@]4(O[C@@H](CCn5cc(CCO)nn5)[C@H]([Si](C)(C)c5ccc(OC)cc5)[C@H]4C)c4ccccc43)cc2)cc1`, 1.36.
In the case of `NC(=O)NCC#Cc1ccc2c(c1)[C@]1(C(=O)N2)[C@H](c2ccc(OCCO)cc2)N2[C@H](c3ccccc3)[C@H](c3ccccc3)OC(=O)[C@H]2[C@@H]1C(=O)NC[C@H](O)c1ccccc1`, the composite z-score came to 1.24.
Same read-out and setting: for `O=C1[C@H]2C=C(I)[C@H](C[C@@H]2c2ccccc2)[C@@]12CO2` the value was -0.506; for `CC(C)NC(=O)[C@@H]1c2ccccc2C(=O)N(Cc2ccc(OC(F)(F)F)cc2)[C@H]1c1ccc(CO)cc1`, 0.471; for `COc1ccc([Si](C)(C)[C@H]2[C@H](CC(=O)N3Cc4ccccc4C[C@H]3CO)O[C@@]3(C(=O)N(c4ccccc4)c4ccccc43)[C@@H]2C)cc1`, 1.64.
Same read-out and setting: for `CC(C)(C)N1CC=CC23O[C@@H]4/C=C\CCCOC(=O)C4[C@H]2C(=O)N(CCCO)[C@@H]3C1=O` (stereo partly specified) the value was 1.18.
`O=C1C2C=CC(C(O)c3ccc([N+](=O)[O-])cc3)N(Nc3ccccc3F)C2C(=O)N1c1ccccc1` (stereo unspecified) registered a composite z-score of 1.22.
Same read-out and setting: the value for `COc1ccccc1CN1C(=O)c2ccccc2[C@](Cc2ccccc2I)(C(=O)NCC(C)C)[C@@H]1c1ccc(CO)cc1` was 1.66; that for `C=C(CCCC)/C(=C/C[C@H](OC(=O)c1ccncc1)c1ccc(OCCO)cc1)c1cnc2ccccc2c1` was 1.47; that for `CCCC[C@H]1C[C@@H]1[C@@H]1N(C(C)=O)[C@H](c2cccc(OC)c2)CC12CC2` was -0.497.
The same measure, in the same setting: the value for `O=C1O[C@H](Cc2ccccc2)[C@@H]2[C@H]3C=CCCC=C3CN2[C@H]1Cc1ccc(O)cc1` was 0.968.
The compound `COCCOC(=O)N1C(=O)[C@@]2(c3cc(C#CCC(C(=O)OC)C(=O)OC)ccc31)[C@H](C(=O)Nc1nc3ccccc3s1)[C@H]1C(=O)O[C@H](c3ccccc3)[C@H](c3ccccc3)N1[C@@H]2c1ccc(OCCO)cc1` gave a composite z-score of 0.659.
For the compound `CCCCCCc1nc(Cc2cc(OC)c(OC)c(OC)c2)cc2c1[Si](C(C)C)(C(C)C)O[C@H]2c1ccccc1`, the composite z-score worked out at 0.268.
The same measure, in the same setting: for `COC(=O)c1cccc([C@H]2OC(=CC(=O)OC(C)C)C[C@@H](c3cccc(C(=O)OC)c3)O2)c1` the value was 1.26; for `C=CC[C@]1(C(=O)NCC(O)CO)COC(c2ccc(OCCCO)cc2)=N1` (stereo partly specified), -0.329.
In the case of `COC(=O)[C@@]1(Cc2ccccc2)[C@H]2c3cc(C(=O)N(C)C)n(Cc4ccc(C(F)(F)F)nc4)c3C[C@H]2CN1C(=O)c1ccccc1`, the composite z-score amounted to 1.52.
Turning to `CCCNC(=O)[C@@]1(c2ccc([N+](=O)[O-])cc2)CC(=O)N(C(C)C)[C@@H]1c1ccc(CO)cc1`, the composite z-score is 0.928.
Same read-out and setting: for `C[C@@H]1NC(=O)C([C@@H](C)OCc2ccccc2)NC(=O)[C@@]23C(=O)N[C@@H](Cc4ccccc4)C2[C@H](C)[C@@]2(C)O[C@H]2C3/C=C/C/C=C\CNC1=O` (stereo partly specified) the value was 1.58; for `CCOC(=O)C1=C[C@@H](C(C)(C)C)N(S(=O)(=O)c2ccc(C)cc2)[C@H]1c1ccc(C#N)cc1`, 0.895.

System in a further assay: not listed separately
Description: small-molecule microarray binders of probe aDKK1, primary screen, biochemical, biotinylated probe, 635/667 nm fluorescence (AID 1099).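 Also: score merges 667nm spot fluorescence with signal to noise across triplicate slides; reference of the scale not given here.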 The following applies: higher = more signal.
As to `C=C1C(=O)C=C2CN(C(=O)c3ccccc3)[C@@](Cc3ccc(OC)cc3)(C(=O)OC)[C@@H]12`, the composite z-score is 1.18.
On the same count and under the same terms, the value for `COC(=O)[C@@]1(Cc2ccc(F)cc2)[C@H]2c3cc(C(=O)N(C)C)n(C)c3C[C@H]2CN1C(=O)c1ccccc1` was 0.903.
Compound `COCCCNC(=O)[C@@]1(CCS(=O)(=O)c2ccccc2)COC(c2ccc(OCCCO)cc2)=N1` registered a composite z-score of 1.56.
Still for that read-out and setting: the value for `CO[C@H]1O[C@H](CO)[C@@H](OC(=O)Nc2ccc3c(c2)OCO3)[C@H](OC(=O)Nc2ccccc2-c2ccccc2)[C@H]1OC(=O)Nc1ccccc1-c1ccccc1` was 0.446.
Still for that read-out and setting: for `NC(=O)N1C(=O)C2C(C1=O)C1C=C(CCCO)C2C(C2CC2)N1Cc1sc2ccccc2c1Cl` (stereo unspecified) the value was -0.129; for `C=CC[C@@]1(C(=O)OC)N=C(c2ccc(OCCCO)cc2)O[C@@H]1c1ccccc1N=[N+]=[N-]`, 0.6; for `C=CCC(OC(C)=O)[C@@H]1[C@@H](N(Cc2ccc(-c3ccccc3)cc2)C(=O)c2cccc3ccccc23)c2cc(OCCCO)ccc2N1C(=O)Cc1ccc(OC)cc1` (stereo partly specified), 0.267.
`CCOc1cc(C(O)C2C=CC3C(=O)N(c4ccccc4)C(=O)C3N2Nc2ccccc2F)ccc1O` (stereo unspecified) yielded a composite z-score of 1.42.
On the same count and under the same terms, the value for `C=CCC(OC(C)=O)[C@@H]1[C@@H](N(Cc2cc3ccccc3o2)C(=O)c2cccc3ccccc23)c2cc(OCCCO)ccc2N1C(=O)c1ccc2ccccc2n1` (stereo partly specified) was 0.749; that for `COc1ccc(C(O)C2C=CC3C(=O)N(C)C(=O)C3N2N(c2ccccc2)c2ccccc2)cc1` (stereo unspecified) was 0.996.
`O=C1O[C@@H](c2ccccc2)[C@@H](c2ccccc2)N2[C@@H](c3ccc(OCCO)cc3)[C@]3(C(=O)Nc4ccc(C#CC5(O)CCCCCC5)cc43)[C@@H](C(=O)Nc3nc4ccccc4s3)[C@H]12`: the composite z-score was 0.552.
The same measure, in the same setting: the value for `COCCOC(=O)N1C(=O)[C@@]2(c3cc(C#CCCO)ccc31)[C@H](C(N)=O)[C@H]1C(=O)O[C@H](c3ccccc3)[C@H](c3ccccc3)N1[C@@H]2c1ccccc1OCCO` was 0.7; that for `CC1CC/C=C\[C@H]2OC34C=CCN(C(C)(C)C)C(=O)[C@H]3N(CCCO)C(=O)[C@@H]4C2C(=O)O1` (stereo partly specified) was -0.107.
Compound `COc1ccc([Si](C)(C)[C@H]2[C@H](CC(=O)N3Cc4ccccc4C[C@H]3CO)O[C@@]3(C(=O)N(C)c4ccccc43)[C@@H]2C)cc1` came in with a composite z-score of -0.127.
On the same count and under the same terms, the value for `Cc1ccc(S[C@]2(C(=O)NCCCN(C)C)CC(=O)N(C3Cc4ccccc4C3)[C@@H]2c2ccc(CO)cc2I)cc1` was 0.182; that for `O=C1O[C@H](c2ccccc2)[C@H](c2ccccc2)N2[C@H]1[C@@H](C(=O)N1CCN(c3ncccn3)CC1)[C@]1(C(=O)Nc3ccc(C#CCCO)cc31)[C@H]2c1ccc(O)cc1` was -0.238.
`[N-]=[N+]=Nc1ccccc1C[C@]1(C(=O)N2CCOCC2)N=C(c2ccc(OCCCO)cc2)O[C@H]1c1ccccc1N=[N+]=[N-]` showed a composite z-score of 0.651.
For the compound `COc1ccc(C(=O)Nc2ccc(CN3C(=O)[C@@]4(O[C@@H](CCn5cc(CCO)nn5)[C@H]([Si](C)(C)c5ccc(OC)cc5)[C@H]4C)c4ccccc43)cc2)cc1`, the composite z-score is 0.635.
Regarding `NC(=O)NCC#Cc1ccc2c(c1)[C@]1(C(=O)N2)[C@H](c2ccc(OCCO)cc2)N2[C@H](c3ccccc3)[C@H](c3ccccc3)OC(=O)[C@H]2[C@@H]1C(=O)NC[C@H](O)c1ccccc1`, the composite z-score is 0.0619.
For the compound `O=C1[C@H]2C=C(I)[C@H](C[C@@H]2c2ccccc2)[C@@]12CO2`, the composite z-score was -0.322.
The compound `CC(C)NC(=O)[C@@H]1c2ccccc2C(=O)N(Cc2ccc(OC(F)(F)F)cc2)[C@H]1c1ccc(CO)cc1` returned a composite z-score of 1.21.
The compound `COc1ccc([Si](C)(C)[C@H]2[C@H](CC(=O)N3Cc4ccccc4C[C@H]3CO)O[C@@]3(C(=O)N(c4ccccc4)c4ccccc43)[C@@H]2C)cc1` gave a composite z-score of -0.179.
`CC(C)(C)N1CC=CC23O[C@@H]4/C=C\CCCOC(=O)C4[C@H]2C(=O)N(CCCO)[C@@H]3C1=O` (stereo partly specified) came in with a composite z-score of -0.396.
For `O=C1C2C=CC(C(O)c3ccc([N+](=O)[O-])cc3)N(Nc3ccccc3F)C2C(=O)N1c1ccccc1` (stereo unspecified), the composite z-score was 0.912.
Same read-out and setting: the value for `COc1ccccc1CN1C(=O)c2ccccc2[C@](Cc2ccccc2I)(C(=O)NCC(C)C)[C@@H]1c1ccc(CO)cc1` was 0.736; that for `C=C(CCCC)/C(=C/C[C@H](OC(=O)c1ccncc1)c1ccc(OCCO)cc1)c1cnc2ccccc2c1` was -0.107; that for `CCCC[C@H]1C[C@@H]1[C@@H]1N(C(C)=O)[C@H](c2cccc(OC)c2)CC12CC2` was 0.692.
Same read-out and setting: for `O=C1O[C@H](Cc2ccccc2)[C@@H]2[C@H]3C=CCCC=C3CN2[C@H]1Cc1ccc(O)cc1` the value was -0.271.
Still for that read-out and setting: the value for `COCCOC(=O)N1C(=O)[C@@]2(c3cc(C#CCC(C(=O)OC)C(=O)OC)ccc31)[C@H](C(=O)Nc1nc3ccccc3s1)[C@H]1C(=O)O[C@H](c3ccccc3)[C@H](c3ccccc3)N1[C@@H]2c1ccc(OCCO)cc1` was 0.0831; that for `CCCCCCc1nc(Cc2cc(OC)c(OC)c(OC)c2)cc2c1[Si](C(C)C)(C(C)C)O[C@H]2c1ccccc1` was -0.333; that for `COC(=O)c1cccc([C@H]2OC(=CC(=O)OC(C)C)C[C@@H](c3cccc(C(=O)OC)c3)O2)c1` was 0.515.
In the case of `C=CC[C@]1(C(=O)NCC(O)CO)COC(c2ccc(OCCCO)cc2)=N1` (stereo partly specified), the composite z-score was 0.787.
On the same count and under the same terms, for `COC(=O)[C@@]1(Cc2ccccc2)[C@H]2c3cc(C(=O)N(C)C)n(Cc4ccc(C(F)(F)F)nc4)c3C[C@H]2CN1C(=O)c1ccccc1` the value was 1.17; for `CCCNC(=O)[C@@]1(c2ccc([N+](=O)[O-])cc2)CC(=O)N(C(C)C)[C@@H]1c1ccc(CO)cc1`, -0.0525; for `C[C@@H]1NC(=O)C([C@@H](C)OCc2ccccc2)NC(=O)[C@@]23C(=O)N[C@@H](Cc4ccccc4)C2[C@H](C)[C@@]2(C)O[C@H]2C3/C=C/C/C=C\CNC1=O` (stereo partly specified), -0.76.
Take `CCOC(=O)C1=C[C@@H](C(C)(C)C)N(S(=O)(=O)c2ccc(C)cc2)[C@H]1c1ccc(C#N)cc1`: the composite z-score amounted to 0.328.
